# Data from PubChem BioAssay AID1460 (National Center for Advancing Translational Sciences (NCATS), 2008).
# Among all 270,000 compounds or so, about 5,800 (2.1%) were called active. About 16% were inconclusive and are not listed. The sample holds actives, similar compounds and a random draw of the others, so the mix is not that of the screen. Values without a mark were called inactive. The call rests on the fitted dose curve; in most records, active means well fitted inhibition curve with a large enough effect; inconclusive means small, poorly fitted or top-dose-only effect; inactive means flat fitted curve, though single readings scatter.
# Molecular target: Microtubule-associated protein tau (Homo sapiens) (UniProt P10636)
# Sequence (P10636 561-689 P618L limits assumed): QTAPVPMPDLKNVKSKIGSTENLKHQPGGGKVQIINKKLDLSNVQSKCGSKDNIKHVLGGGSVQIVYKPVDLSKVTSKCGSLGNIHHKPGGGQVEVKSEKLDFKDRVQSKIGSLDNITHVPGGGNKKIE
# Assay: qHTS for Inhibitors of Tau Fibril Formation, Thioflavin T Binding; further: nearly all actives have a fitted effect of over 55% in size
# Conditions: recombinant tau K18 P301L (four-repeat tau fragment), heparin-induced fibrillization, ThT fluorescence; series mostly up to 57.4 µM; activity, negative = inhibition: at the top concentration
# In short: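 Aggregation was driven by heparin (20 uM final) acting on recombinant tau […] bearing P301L in 100 mM sodium acetate pH 7; fibrils were detected with Thioflavin T.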
# On the % scale 0 is the no-effect control and ±100 the full control effect; potency means the concentration at half of the fitted maximal effect.
Structure (SMILES),"activity, negative = inhibition [%]",Potency
COCCN(Cc1ccco1)C(=O)Cn1ncc2c([nH]c3ccccc32)c1=O,4.47,–
COc1ccc(C2C(=O)N(C3CCCCCC3)CC(=O)N2CCc2ccc(Cl)cc2)cc1OC (stereo unspecified),-5.92,–
Cc1ccc(CNC(=O)CCc2c(C)nn(-c3ccc(N4CCCC4)nn3)c2C)cc1,-9.71,–
COc1ccccc1CCNC(=O)c1cccn1-c1nnc(N2CCCCC2)s1,6.81,–
CCc1nn(CCCC(=O)NCc2ccc(C)cc2)c(=O)c2cc3occc3n12,-5.1,–
COc1ccc2c(c1)C(C)=CC(C)(C)N2C(=O)CNCc1ccc2c(c1)OCO2,-5.39,–
CCCCN1C(=O)/C(=C(/C#N)C(N)=O)c2ccccc21,–,20 µM (active)
O=C(CN1CCN(Cc2ccccc2)CC1)NC(c1ccccc1)c1ccccc1,-6.32,–
Cc1cc(F)ccc1NS(=O)(=O)c1ccc(-n2cccn2)cc1,0.124,–
Cc1c(C(=O)N/N=C/c2ccccc2)[nH]c2c([N+](=O)[O-])cccc12,-2.9,–
Cn1sc(=O)c2cc(S(=O)(=O)NC3CC3)ccc21,–,12.6 µM (active)
CC(C)OC(=O)c1c(NC(=O)c2ccco2)sc2c1CCCC2,-13,–
COc1cccc(C(=O)Nc2ccc(-c3cc(C(F)(F)F)nn3-c3ccccc3)cc2)c1,-2.4,–
O=C(Nc1ccccc1Cl)N1CCC(CN2CCCCC2)CC1,0.774,–
O=c1c(=O)n(Cc2c(F)cccc2Cl)ccn1Cc1ccccc1,-16.6,–
CCOC(=O)c1sc(=S)n2c1[nH]c(=O)c1ccc(C(=O)OC)cc12,–,7.08 µM (active)
COc1ccc(Cn2ccn(Cc3cccc(OC)c3)c(=O)c2=O)cc1,-1.27,–
Cc1c(CCNC(=O)c2ccc(C(F)(F)F)cc2)sc2nc(-c3ccc(F)cc3)nn12,2.81,–
CCc1ccc(NC(=O)c2sc3nc4c(cc3c2N)CN(CC)CC4)cc1,–,10 µM (active)
CCOC(=O)C1=NO[C@@]2(C=C(Br)C(=O)[C@H]3O[C@H]32)C1,–,15.8 µM (active)
Cn1nnnc1SCCCNCc1cccc(OCc2ccc(Cl)cc2)c1,-14.2,–
NNc1nc2c(Cl)cccc2s1,–,22.4 µM (active)
CNC(=S)N/N=C/c1ccc(N2CCOCC2)s1,–,17.8 µM (active)
Cc1ccc(Cl)cc1NC(=O)NC1COc2ccccc2C1 (stereo unspecified),3.8,–
CCC(=O)Nc1ccc(C)cc1-c1nc2ccccc2n(Cc2ccccc2)c1=O,4.56,–
CN1c2ccc(Cl)cc2-c2nc(SCC(=O)Nc3cc(F)ccc3F)ncc2S1(=O)=O,4.12,–

Structure (SMILES),"activity, negative = inhibition [%]",Potency
CCOc1cccc(/C=N/NC(=S)NCCN2CCOCC2)c1O,-6.58,–
CCC1=C/C(=C\c2ccc3c(c2)OCO3)C(=O)S1,–,15.8 µM (active)
N#C/C(=C\c1ccccc1C(F)(F)F)C(=O)Nc1ccccc1F,-2.13,–
C=Cc1ccc(Cn2c(C(=O)O)c(CNC3CCCC3)c3ccc(C)cc32)cc1,-6.7,–
O=C(Nc1ccc2nc(SCCOc3ccccc3Cl)sc2c1)c1ccco1,5.98,–
Cc1ccc(-c2cc(-c3coc4ccccc4c3=O)c3c(n2)-c2cc(Cl)ccc2OC3)cc1,-12.1,–
Cc1cc(C=O)c(C)n1-c1ccc(NC2CCCCC2)c([N+](=O)[O-])c1,–,14.1 µM (active)
Cc1ccc(-n2c(SCC(=O)Nc3cccc(F)c3)nc3c(oc4ccccc43)c2=O)cc1C,5.17,–
CCOc1ccc2nc(N3CCCC(C(=O)Nc4cc(C)ccc4C)C3)sc2c1 (stereo unspecified),-8.84,–
O=C(NC1CC(=O)N(c2ccccc2)C1)c1ccco1 (stereo unspecified),4.55,–
COC(=O)CC1=NN(c2ccccc2)C(=O)C1,-12.9,–
COc1ccc(-c2cc(C(=O)NCc3cc(OC)c(OC)c(OC)c3)[nH]n2)cc1,-1.22,–
CCOC(=O)CNC(=O)c1cc2c(=O)n3cccc(C)c3nc2s1,-2.97,–
COc1ccc(C=Nc2cccc3ncccc23)cc1,-11.3,–
Cc1ccc(N2NC(=O)/C(=C/C=C/c3ccco3)C2=O)cc1C,–,10 µM (active)
Cc1nonc1C(=O)N/N=C/c1ccc(O)cc1,-13.5,–
COc1ccc(-c2ccc(=O)n(CC(=O)Nc3ccc(Br)cc3F)n2)cc1,-0.585,–
CCN1CCc2nc(NC(=O)c3cc(F)c(F)cc3Cl)sc2C1,7.9,–
O=C(Cn1ncn2nc(-c3cccs3)cc2c1=O)NCc1cccc(Br)c1,-5.56,–
Cc1ccc2c(=O)c(C(=O)c3ccc(F)cc3)cn(CC(=O)NC3CCCCC3)c2n1,-15,–
COc1cc(NC(=O)C2CCN(c3cnccn3)CC2)cc(OC)c1,0.931,–
Cc1cc(C)c(C#N)c(SCC(=O)Nc2ccccc2)n1,4.95,–
CCc1nc2cccnc2n1-c1ccc(CC(=O)Nc2c(C)cccc2C)cc1,-7.47,–
CCOC(=O)CSC1=Nc2ccccc2C2=NC(CCC(=O)NCc3ccc(F)cc3)C(=O)N12 (stereo unspecified),3.95,–
Cc1ccc(N(CC(=O)NCc2ccc(Cl)cc2)S(=O)(=O)N(C)C)cc1,2.93,–
CC(=O)c1cc(C#N)c(SCC(=O)C(C)(C)C)nc1C,-10.4,–

Structure (SMILES),"activity, negative = inhibition [%]",Potency
O=c1cc(N2CCN(Cc3ccccc3)CC2)c(-c2ccccc2)n[nH]1,-8.74,–
CC(=O)Oc1c2c(c3c(c1CC=C(C)C)O[C@@]14C(=CC5CC1C(C)(C)OC4(C/C=C(\C)C(=O)O)C5=O)C3=O)OC(C)(CCC=C(C)C)C=C2 (stereo partly specified),–,31.6 µM (active)
Cc1ccc(C)c(Oc2c(C(F)(F)F)oc3c(CN4CCN(C)CC4)c(O)ccc3c2=O)c1,5.1,–
CCOc1ccc(NC(=O)c2cn(C3CCCCC3)c(=O)c3c2c2ccccc2n3C)cc1,-9.2,–
COc1cc(/C=C(\C#N)c2nc3c(s2)CC(C)CC3)ccc1O (stereo unspecified),–,12.6 µM (active)
COc1ccc(C)cc1NC(=O)C(=O)NCCc1sc(-c2cccc(C)c2)nc1C,-12.3,–
CC1CCCN(c2cc3c(cc2F)c(=O)c(S(=O)(=O)c2cccc(Cl)c2)cn3Cc2ccccc2)C1 (stereo unspecified),-0.998,–
Cc1ccc2sc(N(Cc3cccnc3)C(=O)C3COc4ccccc4O3)nc2c1C (stereo unspecified),-8.74,–
N#C/C(=C\c1ccc(N2CCOCC2)o1)C(=O)N1CCOCC1,-14.6,–
CC1CCCN(c2nc3c(S(=O)(=O)c4ccc(C(C)C)cc4)nnn3c3ccsc23)C1 (stereo unspecified),4.44,–
Cc1coc2c(O)cc3c(c12)OC1(N2CCCCC2)C(=O)NCCCC31 (stereo unspecified),–,15.8 µM (active)
Cc1ccccc1-n1c(C)cc(/C=C2\NC(=O)NC2=O)c1C,-0.6,–
COc1ccc(NC(=O)Nc2cccc(-c3noc(C)n3)c2)cc1,-6.06,–
CCOc1ccc(N=C2SC(C(=O)O)CC(=O)N2C)cc1 (stereo unspecified),8.58,–
Cc1ccc(NN=Nc2nc3c([nH]2)c(=O)n(C)c(=O)n3C)cc1,–,28.2 µM (active)
C=CCNC(=S)NNC(=O)c1cc(Cl)ccc1OC,-14.5,–
CCOC(=O)C1CCCN(C(=O)Cn2ncc3c(C)n(Cc4ccc(F)cc4)c(C)c3c2=O)C1 (stereo unspecified),-5.22,–
CCOC(=O)c1cnc2c(C)cc(C)cc2c1Nc1ccc(N2CCOCC2)cc1,–,11.2 µM (active)
Cc1ccc(S(=O)(=O)c2c(Nc3cccc(Cl)c3)sc(C(=O)c3ccc4c(c3)OCO4)c2N)cc1,-3.94,–
CCOc1ccc(CNCc2c(C(=O)O)c(C)n(Cc3cccc(OC)c3)c2C)cc1OC,-12.9,–
COc1ccc(Cl)cc1C(=O)NNC(=S)NC1CCCC1,-2.82,–
COc1cc(NC(=O)Cn2c(=O)n(Cc3ccco3)c(=O)c3oc4ccccc4c32)cc(OC)c1,8.95,–
O=C1C(c2ccccn2)=[N+]([O-])c2ccccc21,–,3.98 µM (active)
CC(=O)c1cc(-c2ccccc2)[nH]c1N1CCCC1,–,14.1 µM (active)
O=C(NCc1ccccn1)c1ccc2nc(-c3ccco3)c(-c3ccco3)nc2c1,–,12.6 µM (active)
CSc1ccc(S(=O)(=O)NC2CCCCC2)cc1,-14.1,–

Structure (SMILES),"activity, negative = inhibition [%]",Potency
CCn1c2ccccc2c2nnc(N3CCN(c4cc(C)ccc4C)CC3)nc21,-1.08,–
C/C(=N/Nc1nc(-c2ccccc2)c(CC(=O)O)s1)c1ccccc1,–,12.6 µM (active)
CC1=CC(C)(C)N(C(=O)CSc2nnc(-c3ccccc3)o2)c2ccc(C)cc21,-11.5,–
COc1ccc2c(c1OC)C(=O)OC2Nc1nc(-c2ccccc2)cs1 (stereo unspecified),–,17.8 µM (active)
CSC1=N/C(=C\C=C\c2cccs2)C(=O)S1,–,14.1 µM (active)
COc1ccc(NC(=O)CN2CCCN(Cc3ccccc3)S2(=O)=O)cc1,6.18,–
COC(=O)C1=C(C)N(c2ccc(Br)cc2)C(=O)/C1=C\c1ccco1,3.15,–
CCOc1cccc(/C=N/N2C(=O)CSC2=S)c1O,–,22.4 µM (active)
O=C(NCc1ccccc1)c1cccc(NC(=O)N2CCSc3ncccc32)c1,5.68,–
COc1ccc(/C=C(/CC(=O)Nc2ccc(C)cc2)c2nc3ccccc3s2)cc1,-13.3,–
O=C(NCC(c1ccc(Cl)cc1)N1CCOCC1)c1ccccc1F (stereo unspecified),-2.31,–
Cc1ccc(C(=O)COC(=O)CCCC(=O)NC2CCCCC2)cc1[N+](=O)[O-],-0.262,–
CC(CC(=O)N1CCN(c2ccccc2)CC1)c1ccccc1 (stereo unspecified),-1.05,–
Cc1cc(-c2ccc(/C=N/n3cnnc3)o2)c([N+](=O)[O-])cc1C,5.29,–
CCn1cc(C(=O)N2CCN(c3cc(C)ccc3C)CC2)c(=O)c2cc(S(=O)(=O)N(C)C3CCCCC3)ccc21,-17,–
OCC(CO)(CO)NCc1ccc(-c2ccccc2)cc1,-2.17,–
Cc1cc(C(=O)COC(=O)CCCN2C(=O)c3ccccc3C2=O)c(C)n1C,-9.79,–
COc1cccc(-n2cc(C(=O)NCc3cccc(Cl)c3)c3ccccc3c2=O)c1,-10.9,–
CCc1ccc(-c2cc(C(=O)NCc3ccco3)c3ccccc3n2)s1,–,25.1 µM (active)
COc1ccc(CCNc2ncnc3onc(-c4ccc(Cl)cc4)c23)c(OC)c1,-0.33,–
Cc1[nH]c2ccccc2c1SCC(=O)Nc1nccs1,-6.38,–
CCOC(=O)c1c(NC(=O)c2cccs2)sc(C)c1C,4.08,–
COc1ccc(Cc2nc3ccc(C(=O)NCc4ccc(OC)cc4OC)cc3o2)cc1,-16.5,–
